Among the test systems are T-47D breast; BT-549 breast; MDA-MB-435 melanoma; SW-620 colon; HCT-116 colon; HCC-2998 colon; KM12 colon; MCF7 breast.
Holding throughout (experiment): NCI-60 one-dose screen, 48 h (100 = growth as untreated, 0 = no growth, -100 = all killed)
What all share (details): 10 µM unless noted

This is part of a sample that, as a whole, favours compounds with a hit. Of some 83,000 tested, about 20% had one in any assay.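 Treatment: one concentration, 48 hours, 96-well format. Scoring: percent growth, with anything below 10 considered active.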 Unmarked numbers belong to inactive results. Active and inactive are the calls of the source.

In the case of `COC(=O)c1ccc2nc(-c3cc4ccccc4n3C)n(CCCCOc3cc4c(cc3OC)C(=O)N3CCC[C@H]3C=N4)c2c1`, the growth with T-47D breast was 4.1% (active); in the experiment on BT-549 breast it was -53.6% (active); in the experiment on MDA-MB-435 melanoma, -88.6% (active); with SW-620 colon, -23% (active); in the experiment on HCT-116 colon, 8.52% (active); in the experiment with HCC-2998 colon it was -17.6% (active). Also, the growth in the experiment with KM12 colon was -29.2% (active).
As for `Nc1c(C(=O)Nc2cccc(C(F)(F)F)c2)sc2nc3c(cc12)CCCCCC3`, the growth with T-47D breast is -7% (active); in the experiment with BT-549 breast, 59.6%; in the experiment on MDA-MB-435 melanoma it was 31%; in the experiment on MCF7 breast, 20.4%; in the experiment on HCT-116 colon it was -18.1% (active); with HCC-2998 colon, 37.1%.
In the case of `Nc1c(C(=O)c2ccc(F)cc2)sc2nc3c(cc12)CCCC3`, the growth in the experiment on T-47D breast was 79.9%; with BT-549 breast it was 90.7%; in the experiment with MDA-MB-435 melanoma, 22.5%; in the experiment with SW-620 colon it was 81%; with HCT-116 colon, 72.2%; in the experiment on HCC-2998 colon, 76.7%. Also, in the experiment with KM12 colon, the growth is 66.2%.
Take `Cc1c(C2=NNC(c3ccc4c(c3)OCO4)C2)[n+]([O-])c2ccccc2[n+]1[O-]` (configuration not stated): the growth is 92.3% in the experiment on T-47D breast; 91% in the experiment with BT-549 breast; 108% with MDA-MB-435 melanoma; 92.8% with MCF7 breast; 99.2% in the experiment with HCT-116 colon; 84.2% in the experiment on HCC-2998 colon. Further, the growth in the experiment with KM12 colon was 113%.
Turning to `CCN(CC)CCCC(C)N=c1cc(Nc2cc(=NC(C)CCCN(CC)CC)c3cc(OC)ccc3o2)oc2ccc(OC)cc12` (configuration not stated), the growth in the experiment with T-47D breast was 25.8%; in the experiment on BT-549 breast, -69.4% (active); in the experiment on MDA-MB-435 melanoma it was -87.4% (active); in the experiment with SW-620 colon, -2.14% (active); in the experiment on MCF7 breast it was -26.8% (active); with KM12 colon, -4.99% (active).
In the case of `COc1ccc(C2SCC(=O)N2NC(=O)c2ccc(NC(=O)c3ccccn3)cc2)cc1OC` (configuration not stated), the growth was 97.8% with T-47D breast; 102% in the experiment with BT-549 breast; 104% in the experiment on MDA-MB-435 melanoma; 104% in the experiment with SW-620 colon; 100% in the experiment on HCT-116 colon; 104% in the experiment on HCC-2998 colon. For the same compound, in the experiment with KM12 colon, the growth was 95.8%.
Turning to `Cc1cc(C)c2c(=O)[nH]c(SCC(=O)Nc3cccc(S(=O)(=O)N(C)C)c3)nc2n1`, the growth is 92.4% in the experiment with T-47D breast; 103% in the experiment on BT-549 breast; 105% in the experiment with MDA-MB-435 melanoma; 97.4% in the experiment with MCF7 breast; 97.1% in the experiment on HCT-116 colon; 106% in the experiment with HCC-2998 colon.
For the compound `Cc1ccccc1C(=O)c1ccccc1C(=O)O`, the growth is 107% in the experiment on T-47D breast; 106% with BT-549 breast; 102% in the experiment with SW-620 colon; 100% with MCF7 breast; 103% with HCT-116 colon; 105% with HCC-2998 colon. Besides, in the experiment on KM12 colon, the growth was 107%.
In the case of `NCCSC(c1ccccc1)(c1ccccc1)c1ccccc1`, the growth in the experiment on T-47D breast was 25.6%; in the experiment on BT-549 breast, 22.1%; in the experiment with MDA-MB-435 melanoma, -52.9% (active); in the experiment on MCF7 breast, 2.6% (active); in the experiment on HCT-116 colon it was 7.63% (active); in the experiment with HCC-2998 colon, -41.7% (active). Also, in the experiment with KM12 colon, the growth was 17.9%.
Take `CCn1cc(C2NC(=O)c3cc(F)ccc3N2)c2cccc(Cl)c21` (configuration not stated): the growth was 58.3% in the experiment on T-47D breast; 26.9% in the experiment on BT-549 breast; -31.7% (active) in the experiment with MDA-MB-435 melanoma; 15.5% with MCF7 breast; 8.12% (active) in the experiment on HCT-116 colon; 7.64% (active) in the experiment on HCC-2998 colon. The growth with KM12 colon was 19.2%.
As for `COc1ccc(/C(=N/O)c2cc(OC)c(OC)c(OC)c2)c(OC)c1N`, the growth in the experiment on T-47D breast was 27.2%; in the experiment with BT-549 breast, 36.2%; with MDA-MB-435 melanoma it was -42.3% (active); with MCF7 breast it was 21%; in the experiment on HCT-116 colon, 20.6%; with HCC-2998 colon, 73.4%. Besides, the growth in the experiment with KM12 colon was 23.8%.
Consider `COc1ccc(/C=C/C(=O)c2cccc(B(O)O)c2)cc1O`, for which the growth with T-47D breast is 32.4%; in the experiment with BT-549 breast it was 13.9%; with SW-620 colon, 9.61% (active); with MCF7 breast, 24.3%; in the experiment with HCT-116 colon it was 3.16% (active); with HCC-2998 colon, 54.3%. The growth in the experiment on KM12 colon was 3.44% (active).
Regarding `CCCCCCCCCCCCCCCCC(Br)C(=O)O` (configuration not stated), the growth in the experiment on T-47D breast was 86.7%; in the experiment with BT-549 breast, 122%; in the experiment on MDA-MB-435 melanoma it was 98.4%; in the experiment with MCF7 breast, 92.9%; in the experiment with HCT-116 colon, 105%; in the experiment on HCC-2998 colon it was 102%. Also, the growth in the experiment with KM12 colon is 111%.
For `O=c1oc2cc(OS(=O)(=O)c3ccc(F)cc3)ccc2c2c1CCCCC2`, the growth is 30.3% in the experiment with T-47D breast; 73.6% in the experiment with BT-549 breast; 46.3% with SW-620 colon; 59.9% with MCF7 breast; 54.4% in the experiment with HCT-116 colon; 69.8% in the experiment with HCC-2998 colon. Also, in the experiment with KM12 colon, the growth is 55.1%.
Turning to `CCCCOc1nc2c(C)cccc2cc1C1CNC(=O)c2ccccc2N1` (configuration not stated), the growth with T-47D breast was 58.4%; with BT-549 breast, 74.5%; in the experiment on SW-620 colon, 42.3%; in the experiment with MCF7 breast, 15.8%; with HCT-116 colon it was 45.9%; in the experiment with HCC-2998 colon, 101%. Further, in the experiment with KM12 colon, the growth was 56.4%.
In the case of `CCn1c(=O)c2c(=O)c3c4c(oc3oc2c2ccccc21)C(=O)c1ccccc1C4=O`, the growth was -9.96% (active) in the experiment with T-47D breast; 85.1% in the experiment on BT-549 breast; 73.5% in the experiment on SW-620 colon; 61.9% with MCF7 breast; 34.6% with HCT-116 colon; 101% with HCC-2998 colon. For the same compound, the growth with KM12 colon is 86.6%.
Consider `Cn1c(-c2nonc2NC(=O)c2ccc(F)cc2)nc2ccccc21`, for which the growth was 96.5% in the experiment with T-47D breast; 109% in the experiment on BT-549 breast; 107% with MDA-MB-435 melanoma; 89.1% in the experiment with MCF7 breast; 106% in the experiment on HCT-116 colon; 100% in the experiment on HCC-2998 colon. In addition, the growth in the experiment with KM12 colon was 103%.
Regarding `COC1=CC(c2ccc[nH]2)=N/C1=C\c1[nH]c(C)c(CCCn2cc(CCCCCCCCC[C@@H]3Cc4cc(O)ccc4C4CC[C@]5(C)[C@@H](O)CC[C@H]5C43)nn2)c1C` (some centres not stated), the growth with T-47D breast was 38.4%; with BT-549 breast, 67.6%; with MDA-MB-435 melanoma it was 72.4%; in the experiment on MCF7 breast, 16.4%; with HCC-2998 colon, 36.4%; in the experiment with KM12 colon, 16.2%.

Values taken from PubChem BioAssay (NCI).
